What is called AC50 is the concentration at which the activity in the assay is half-maximal.

The results in this text go back to PubChem BioAssay (EPA / NIEHS).

The target in assay [1] is Glucocorticoid receptor (Homo sapiens) (UniProt P04150). Put plainly: ATG_GR_TRANS: Attagene TRANS-FACTORIAL HepG2 Assay for human Glucocorticoid Receptor (GR) (AID 2282978; active means hit-call score of the fitted dose curve at least 0.9, where 1 is the maximum;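 further: activators score as hits since higher reporter transcript over DMSO is fitted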). Particulars: HepG2 Attagene TRANS GR reporter, mRNA transcription. The method, boiled down:
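Multiplexed TRANS reporter system, HepG2; 24 h exposure; RNA → oligo(dT) RT → reporter-specific PCR → 6-FAM primer extension → HpaI cut → CE fluorescence. Gain-of-signal vs DMSO.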

Assay [2] has as its target Bile acid receptor (Homo sapiens) (UniProt Q96RI1). Put plainly: ATG_FXR_TRANS: Attagene TRANS-FACTORIAL HepG2 Assay for Farnesoid X Receptor (FXR) (AID 2282979; active means hit-call score of the fitted dose curve at least 0.9, where 1 is the maximum;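 further: hits raise reporter mRNA above DMSO so AC50 marks FXR activation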). To be noted: HepG2 Attagene TRANS FXR-GAL4 reporter transcription. The gist of the method: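 After 24 h chemical treatment of transfected HepG2 cells, GAL4-UAS reporter transcripts driven by an exogenous FXR-GAL4 fusion were measured by RT-PCR and capillary electrophoresis. Increases over DMSO were fitted.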

For assay [3], the target named is Oxysterols receptor LXR-beta (Homo sapiens) (UniProt P55055). Kind of assay: ATG_LXRb_TRANS: Attagene TRANS-FACTORIAL HepG2 Assay for human Liver X Receptor beta (LXRb) (AID 2282981; active means hit-call score of the fitted dose curve at least 0.9, where 1 is the maximum). To be noted: HepG2 Attagene TRANS GAL4-LXRb reporter, mRNA. The gist of the method: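 After 24 h of chemical treatment, transfected HepG2 cells yield total RNA; reporter cDNA is PCR-amplified, FAM-labelled, HpaI-cut and run on capillary electrophoresis. Signal reflects chimeric LXRb-Gal4 activity on GAL4-UAS reporters.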
Sequence of Oxysterols receptor LXR-beta (Homo sapiens) (P55055 whole entry, looked up, the tested form may be a part): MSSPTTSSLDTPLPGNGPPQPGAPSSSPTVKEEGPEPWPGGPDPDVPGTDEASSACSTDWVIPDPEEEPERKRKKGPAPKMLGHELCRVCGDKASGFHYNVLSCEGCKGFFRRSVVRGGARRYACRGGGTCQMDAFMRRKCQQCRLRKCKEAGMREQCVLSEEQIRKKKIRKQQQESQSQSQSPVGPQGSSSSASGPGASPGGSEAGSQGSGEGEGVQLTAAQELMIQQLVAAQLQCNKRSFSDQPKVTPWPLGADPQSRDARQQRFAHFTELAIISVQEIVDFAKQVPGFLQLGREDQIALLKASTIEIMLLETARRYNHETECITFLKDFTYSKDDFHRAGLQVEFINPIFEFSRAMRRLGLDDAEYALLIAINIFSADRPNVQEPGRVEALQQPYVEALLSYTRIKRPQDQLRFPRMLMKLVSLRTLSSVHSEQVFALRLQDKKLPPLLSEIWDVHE

A short description of assay [4]: ATG_M_32_TRANS: Attagene TRANS-FACTORIAL HepG2 Assay for M32 Transcription Factor (Internal Marker) (AID 2282984; active means hit-call score of the fitted dose curve at least 0.9, where 1 is the maximum;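 further: transcript level of a background control reporter unit measured by RT-PCR and capillary electrophoresis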). Particulars: HepG2 Attagene TRANS M32 internal marker reporter. The method, boiled down:
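Cell-based TRANS-format assay in HepG2: exogenous chimeric GAL4 reporter units transiently expressed, compounds applied 24 h. Reporter mRNA detected by RT-PCR plus capillary electrophoresis; this readout is an internal background marker.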

Assay [5] addresses Nuclear receptor subfamily 4 group A member 2 (Homo sapiens) (UniProt P43354). Kind of assay: ATG_NURR1_TRANS: Attagene TRANS-FACTORIAL HepG2 Assay for human Nuclear Receptor Related Protein 1 (NURR1) (AID 2282985; active means hit-call score of the fitted dose curve at least 0.9, where 1 is the maximum). To be noted: HepG2 Attagene TRANS reporter, mRNA readout. The method, boiled down:
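Measures transcriptional activation by an exogenous NR-Gal4 chimera in transfected HepG2 liver cells. After 24 h, reporter RNA is reverse-transcribed, amplified and resolved by capillary electrophoresis; DMSO defines baseline.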

In assay [6] the target is Transcriptional activator Myb (Homo sapiens) (UniProt P10242). Kind of assay: ATG_Myb_CIS: Attagene CIS-FACTORIAL HepG2 Assay for human Myeloblastosis (Myb) Proto-Oncogene Transcription Factor (AID 2282986). To be noted: HepG2 Attagene CIS-FACTORIAL Myb reporter transcription; actives raise or lower the signal. The gist of the method: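 Endogenous transcription factor activity at a Myb-responsive cis element is reported in human liver HepG2 cells after 24 h chemical treatment. Reporter mRNA is detected by RT-PCR and capillary electrophoresis fluorescence, with DMSO as baseline.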
Sequence of Transcriptional activator Myb (Homo sapiens) (P10242 whole entry, looked up): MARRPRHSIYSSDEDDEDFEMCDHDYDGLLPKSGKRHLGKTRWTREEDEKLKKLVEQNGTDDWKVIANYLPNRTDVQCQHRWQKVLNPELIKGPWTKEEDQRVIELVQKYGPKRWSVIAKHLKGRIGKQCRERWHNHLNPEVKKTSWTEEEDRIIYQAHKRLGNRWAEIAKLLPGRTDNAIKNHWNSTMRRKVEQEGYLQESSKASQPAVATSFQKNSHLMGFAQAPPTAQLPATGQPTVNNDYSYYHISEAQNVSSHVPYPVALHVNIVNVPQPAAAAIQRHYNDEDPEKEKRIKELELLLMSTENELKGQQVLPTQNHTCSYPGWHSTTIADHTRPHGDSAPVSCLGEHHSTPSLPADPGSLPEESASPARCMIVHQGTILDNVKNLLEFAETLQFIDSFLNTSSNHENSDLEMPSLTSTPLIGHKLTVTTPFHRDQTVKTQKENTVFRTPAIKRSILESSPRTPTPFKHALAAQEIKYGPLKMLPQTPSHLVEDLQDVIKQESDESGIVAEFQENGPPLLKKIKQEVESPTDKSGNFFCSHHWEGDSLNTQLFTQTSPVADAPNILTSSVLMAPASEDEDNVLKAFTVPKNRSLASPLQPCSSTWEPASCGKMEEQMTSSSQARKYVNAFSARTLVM

In assay [7] the target is Nuclear respiratory factor 1 (Homo sapiens) (UniProt Q16656). Put plainly: ATG_NRF1_CIS: Attagene CIS-FACTORIAL HepG2 Assay for human Nuclear Respiratory Factor 1 (NRF1) Orphan Gene (AID 2282987). To be noted: HepG2 NRF1 cis-element reporter, Attagene multiplex; actives raise or lower the signal. The method, boiled down: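 Human hepatoma HepG2 cells carrying transfected promoter-regulated reporter units were incubated with test chemicals for 24 h. Reporter transcripts were measured by RT-PCR plus capillary electrophoresis, and endpoints derived by bidirectional fitting with DMSO as baseline.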
Sequence of Nuclear respiratory factor 1 (Homo sapiens) (Q16656 whole entry, looked up): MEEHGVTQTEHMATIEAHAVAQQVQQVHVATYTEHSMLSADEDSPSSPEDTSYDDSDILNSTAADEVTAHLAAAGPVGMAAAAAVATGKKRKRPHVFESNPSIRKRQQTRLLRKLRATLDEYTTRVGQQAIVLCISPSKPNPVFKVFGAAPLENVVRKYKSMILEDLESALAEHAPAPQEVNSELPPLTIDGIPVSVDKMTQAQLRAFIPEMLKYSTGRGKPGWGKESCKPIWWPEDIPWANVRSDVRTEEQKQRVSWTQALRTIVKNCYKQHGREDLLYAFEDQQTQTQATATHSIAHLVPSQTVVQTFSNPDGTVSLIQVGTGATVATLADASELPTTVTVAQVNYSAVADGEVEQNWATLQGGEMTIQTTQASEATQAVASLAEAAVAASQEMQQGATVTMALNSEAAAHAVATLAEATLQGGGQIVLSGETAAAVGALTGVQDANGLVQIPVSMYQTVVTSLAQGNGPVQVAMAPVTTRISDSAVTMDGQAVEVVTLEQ

A short description of assay [8]: ATG_NFI_CIS: Attagene CIS-FACTORIAL HepG2 Assay for human Nuclear Factor I (NFI) (AID 2282989). Particulars: HepG2 cis-regulatory reporter, NFI response element transcription; actives raise or lower the signal. The method, boiled down: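 Transient MRTU transfection of HepG2 → 24 h chemical dosing → total RNA, oligo(dT) RT → PCR, 6-FAM primer extension, HpaI cut → capillary electrophoresis. Endpoint fitted bidirectionally relative to DMSO.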

Assay [9] has as its target Myc proto-oncogene protein (Homo sapiens) (UniProt P01106). Put plainly: ATG_Myc_CIS: Attagene CIS-FACTORIAL HepG2 Assay for human Myelocytomatosis (Myc) Proto-Oncogene Transcription Factor (AID 2282990). Particulars: HepG2, Attagene cis-reporter transcription factor activity; actives raise or lower the signal. The gist of the method: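 HepG2, transient MRTU transfection (cis promoters, endogenous TFs); 24 h dosing; TriZol RNA → oligo(dT) RT → PCR → 6-FAM primer extension → HpaI cut → CE. Bidirectional fit vs DMSO.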

A short description of assay [10]: ATG_NRF2_ARE_CIS: Attagene CIS-FACTORIAL HepG2 Assay for human Nuclear Factor Erythroid 2 Related Factor 2 (NFR2) response to Antioxidant Response Elements (ARE) (AID 2282992).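 On AC50: reporter mRNA level measured by RT-PCR and capillary electrophoresis fluorescence.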 Particulars: HepG2 Attagene ARE/NRF2 reporter, transcription factor activity; actives raise or lower the signal. The method, boiled down:
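Endogenous transcription factor activity in human liver HepG2 cells is tracked via a cis-element-driven reporter within a multiplexed set. mRNA induction is read by RT-PCR and capillary electrophoresis after 24 h, with DMSO as baseline.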

Assay [11] addresses Cellular tumor antigen p53 (Homo sapiens) (UniProt P04637). Put plainly: ATG_p53_CIS: Attagene CIS-FACTORIAL HepG2 Assay for human p53 Transcription Factor (AID 2282994). Particulars: HepG2 p53 cis-element reporter, Attagene mRNA; actives raise or lower the signal. The gist of the method:
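Steps: transfect HepG2 with multiplexed cis reporter constructs; dose chemicals 24 h; extract RNA, reverse-transcribe, PCR-amplify reporter sequences; FAM-label, HpaI-digest, resolve fragments by CE. Activity fitted both directions relative to DMSO.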

The nature of assay [12]: ATG_NF_kB_CIS: Attagene CIS-FACTORIAL HepG2 Assay for human Nuclear Factor Kappa B (NF-kB) (AID 2282991). To be noted: HepG2 Attagene cis-factorial NF-kB reporter mRNA; actives raise or lower the signal. The method, boiled down: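 Multiplexed cis-reporter assay in transiently transfected HepG2. 24 h treatment; RNA isolated, RT-PCR, labelled fragments resolved by CE. DMSO baseline.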

The nature of assay [13]: ATG_Oct_MLP_CIS: Attagene CIS-FACTORIAL HepG2 Assay for human Octamer-Binding Transcription Factor (Oct) (AID 2282993). To be noted: HepG2 Attagene cis-factorial Oct reporter, mRNA; actives raise or lower the signal. The gist of the method: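 Transient MRTU transfection of HepG2 → 24 h compound treatment → RNA isolation, reverse transcription, PCR → 6-FAM primer extension, HpaI digest → capillary electrophoresis. Activity fitted both directions against DMSO.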

Assay [14] deals with Estrogen-related receptor gamma (Homo sapiens) (UniProt P62508). Put plainly: ATG_ERRg_TRANS: Attagene TRANS-FACTORIAL HepG2 Assay for human Estrogen-Related Receptor gamma (ERRg) (AID 2282977; active means hit-call score of the fitted dose curve at least 0.9, where 1 is the maximum;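 further: hits increase reporter signal over DMSO so potencies reflect activators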). To be noted: HepG2 Attagene TRANS reporter, ERRg transactivation. The method, boiled down:
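Exogenous NR-Gal4 chimera activity was assessed in HepG2 cells bearing transfected GAL4-UAS reporters. After 24 h dosing, total RNA underwent RT-PCR, fluorescent primer extension and HpaI digestion before capillary electrophoresis, with gain of signal scored against DMSO.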

The nature of assay [15]: ATG_M_06_TRANS: Attagene TRANS-FACTORIAL HepG2 Assay for M06 Transcription Factor (Internal Marker) (AID 2282983; active means hit-call score of the fitted dose curve at least 0.9, where 1 is the maximum;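 further: reporter transcript level by RT-PCR then capillary electrophoresis fluorescence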). Particulars: HepG2 Attagene TRANS M06 internal marker reporter. The method, boiled down:
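Multi-reporter-transfected HepG2, 24 h treatment; reporter transcripts quantified via RT-PCR, primer-extension labelling and CE. DMSO-normalized gain-of-signal fit.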

The nature of assay [16]: BSK_3C_TissueFactor: BioMAP Diversity Plus: 3C Assay for Tissue Factor Biomarker Activity (AID 2282997). To be noted: BioMAP 3C HUVEC, tissue factor biomarker readout; actives raise or lower the signal. The method, boiled down:
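In this endothelial system, HUVEC are treated for 24 h and Tissue Factor is assessed by ELISA, normalised to DMSO.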

The nature of assay [17]: BSK_3C_uPAR: BioMAP Diversity Plus: 3C Assay for Urokinase-type plasminogen activator receptor (uPAR) Biomarker Activity (AID 2282998). Particulars: BioMAP 3C HUVEC, uPAR biomarker ELISA; actives raise or lower the signal. The method, boiled down:
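ELISA readout of uPAR on human vascular endothelium (umbilical vein primary cells), taken 24 h after chemical dosing. Increases and decreases are both fitted relative to DMSO vehicle.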
(In general: ELISA stands for enzyme-linked immunosorbent assay.)

Assay [18] can be described thus: BSK_3C_VCAM1: BioMAP Diversity Plus: 3C Assay for Vascular cell adhesion molecule 1 (VCAM1) Biomarker Activity (AID 2282999). To be noted: BioMAP 3C HUVEC, VCAM1 ELISA, cytokine-stimulated; actives raise or lower the signal. The method, boiled down: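 Activity fitted in both directions relative to DMSO, with ELISA measurement of the surface marker on primary HUVEC (3C) at 24 h post-treatment; parallel SRB staining (0.1% SRB, TCA-fixed, 560 nm) flagged overt cytotoxicity.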

Assay [19] has as its target Hepatocyte nuclear factor 4-alpha (Homo sapiens) (UniProt P41235). Kind of assay: ATG_HNF4a_TRANS: Attagene TRANS-FACTORIAL HepG2 Assay for human Hepatocyte Nuclear Factor 4 alpha (HNF4a) (AID 2282982; active means hit-call score of the fitted dose curve at least 0.9, where 1 is the maximum). To be noted: HepG2 HNF4a transactivation reporter, mRNA readout. The gist of the method: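 Multiplexed reporter assay: transfected HepG2, 24 h exposure, total RNA → oligo(dT) RT → PCR → 6-FAM extension → HpaI digest → CE fluorescence. DMSO = negative control.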

Inconclusive results are not listed. Activity calls are given as the source filed them. How the source made its calls, unless noted: active means hit-call score of the fitted dose curve at least 0.9, where 1 is the maximum; inactive means score below 0.9.

Sequence of Glucocorticoid receptor (Homo sapiens) (P04150 whole entry, looked up): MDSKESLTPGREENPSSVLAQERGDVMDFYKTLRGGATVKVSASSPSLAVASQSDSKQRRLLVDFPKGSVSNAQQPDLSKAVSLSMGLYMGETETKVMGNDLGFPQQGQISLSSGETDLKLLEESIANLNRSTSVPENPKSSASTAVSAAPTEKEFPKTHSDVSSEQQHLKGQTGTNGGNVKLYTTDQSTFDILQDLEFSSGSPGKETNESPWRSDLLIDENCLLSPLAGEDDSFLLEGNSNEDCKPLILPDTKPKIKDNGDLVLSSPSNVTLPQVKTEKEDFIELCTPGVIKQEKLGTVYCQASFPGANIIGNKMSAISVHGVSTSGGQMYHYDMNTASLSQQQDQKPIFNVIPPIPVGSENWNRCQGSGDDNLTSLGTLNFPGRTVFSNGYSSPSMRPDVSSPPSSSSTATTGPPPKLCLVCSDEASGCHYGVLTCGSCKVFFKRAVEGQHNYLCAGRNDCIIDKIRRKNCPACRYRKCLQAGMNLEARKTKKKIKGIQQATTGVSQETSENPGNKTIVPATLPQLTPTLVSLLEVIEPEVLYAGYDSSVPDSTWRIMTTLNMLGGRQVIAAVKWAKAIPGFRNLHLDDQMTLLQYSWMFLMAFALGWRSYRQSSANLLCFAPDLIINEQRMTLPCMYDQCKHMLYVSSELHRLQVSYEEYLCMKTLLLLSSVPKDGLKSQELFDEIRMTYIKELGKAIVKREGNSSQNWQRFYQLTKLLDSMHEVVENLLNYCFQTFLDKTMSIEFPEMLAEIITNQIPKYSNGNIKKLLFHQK
Sequence of Myc proto-oncogene protein (Homo sapiens) (P01106 whole entry, looked up): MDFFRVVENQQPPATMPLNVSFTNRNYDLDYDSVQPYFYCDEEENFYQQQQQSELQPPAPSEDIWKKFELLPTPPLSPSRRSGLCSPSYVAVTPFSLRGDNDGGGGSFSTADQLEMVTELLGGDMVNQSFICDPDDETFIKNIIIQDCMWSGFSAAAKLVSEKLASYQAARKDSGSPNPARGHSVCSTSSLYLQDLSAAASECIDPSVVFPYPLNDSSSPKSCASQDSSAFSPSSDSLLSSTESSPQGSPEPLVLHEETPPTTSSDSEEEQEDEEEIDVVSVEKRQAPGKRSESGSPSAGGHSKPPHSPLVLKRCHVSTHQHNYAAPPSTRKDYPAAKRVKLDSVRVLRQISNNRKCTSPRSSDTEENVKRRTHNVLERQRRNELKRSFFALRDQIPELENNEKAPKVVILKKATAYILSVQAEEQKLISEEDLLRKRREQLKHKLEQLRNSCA
Sequence of Nuclear receptor subfamily 4 group A member 2 (Homo sapiens) (P43354 whole entry, looked up, the tested form may be a part): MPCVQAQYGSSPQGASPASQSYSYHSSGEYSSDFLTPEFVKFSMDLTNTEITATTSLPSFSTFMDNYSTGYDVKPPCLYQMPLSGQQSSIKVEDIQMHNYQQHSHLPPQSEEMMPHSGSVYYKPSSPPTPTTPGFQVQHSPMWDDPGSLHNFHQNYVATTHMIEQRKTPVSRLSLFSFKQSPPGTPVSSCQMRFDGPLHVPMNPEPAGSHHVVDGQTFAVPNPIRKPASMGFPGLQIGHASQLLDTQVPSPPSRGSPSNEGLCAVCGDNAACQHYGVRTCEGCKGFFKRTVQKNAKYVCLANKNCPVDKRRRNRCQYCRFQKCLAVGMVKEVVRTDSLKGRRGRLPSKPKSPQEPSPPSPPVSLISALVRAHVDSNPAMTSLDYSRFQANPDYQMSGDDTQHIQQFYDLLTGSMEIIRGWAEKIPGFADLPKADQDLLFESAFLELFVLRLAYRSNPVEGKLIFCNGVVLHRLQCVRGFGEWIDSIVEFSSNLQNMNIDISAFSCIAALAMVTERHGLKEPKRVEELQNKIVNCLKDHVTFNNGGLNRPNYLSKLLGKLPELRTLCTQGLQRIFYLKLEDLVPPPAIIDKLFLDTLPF
Sequence of Bile acid receptor (Homo sapiens) (Q96RI1 whole entry, looked up, the tested form may be a part): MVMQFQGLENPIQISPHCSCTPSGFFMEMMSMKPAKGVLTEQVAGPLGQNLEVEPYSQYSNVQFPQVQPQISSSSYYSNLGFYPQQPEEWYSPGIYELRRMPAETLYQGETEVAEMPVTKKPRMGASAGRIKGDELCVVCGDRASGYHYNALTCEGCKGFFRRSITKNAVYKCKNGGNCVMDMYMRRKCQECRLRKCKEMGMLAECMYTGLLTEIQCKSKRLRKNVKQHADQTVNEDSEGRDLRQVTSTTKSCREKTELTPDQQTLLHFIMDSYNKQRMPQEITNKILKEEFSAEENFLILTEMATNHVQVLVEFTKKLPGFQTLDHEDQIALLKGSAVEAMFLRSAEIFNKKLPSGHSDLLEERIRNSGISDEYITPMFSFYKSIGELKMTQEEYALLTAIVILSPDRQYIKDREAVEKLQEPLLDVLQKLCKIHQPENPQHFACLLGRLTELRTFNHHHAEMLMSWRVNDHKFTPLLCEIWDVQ
Sequence of Cellular tumor antigen p53 (Homo sapiens) (P04637 whole entry, looked up, the tested form may be a part): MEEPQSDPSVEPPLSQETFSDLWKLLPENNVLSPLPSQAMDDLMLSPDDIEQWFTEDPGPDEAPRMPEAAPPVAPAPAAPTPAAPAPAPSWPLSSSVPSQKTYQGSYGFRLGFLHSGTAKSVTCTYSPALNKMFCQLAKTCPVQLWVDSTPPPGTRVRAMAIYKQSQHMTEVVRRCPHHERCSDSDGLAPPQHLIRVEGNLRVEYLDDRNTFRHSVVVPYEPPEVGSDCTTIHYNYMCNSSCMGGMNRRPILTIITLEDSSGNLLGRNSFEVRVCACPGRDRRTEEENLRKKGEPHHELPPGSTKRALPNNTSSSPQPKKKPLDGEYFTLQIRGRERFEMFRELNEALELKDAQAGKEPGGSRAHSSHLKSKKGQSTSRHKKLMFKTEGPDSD
Sequence of Estrogen-related receptor gamma (Homo sapiens) (P62508 whole entry, looked up, the tested form may be a part): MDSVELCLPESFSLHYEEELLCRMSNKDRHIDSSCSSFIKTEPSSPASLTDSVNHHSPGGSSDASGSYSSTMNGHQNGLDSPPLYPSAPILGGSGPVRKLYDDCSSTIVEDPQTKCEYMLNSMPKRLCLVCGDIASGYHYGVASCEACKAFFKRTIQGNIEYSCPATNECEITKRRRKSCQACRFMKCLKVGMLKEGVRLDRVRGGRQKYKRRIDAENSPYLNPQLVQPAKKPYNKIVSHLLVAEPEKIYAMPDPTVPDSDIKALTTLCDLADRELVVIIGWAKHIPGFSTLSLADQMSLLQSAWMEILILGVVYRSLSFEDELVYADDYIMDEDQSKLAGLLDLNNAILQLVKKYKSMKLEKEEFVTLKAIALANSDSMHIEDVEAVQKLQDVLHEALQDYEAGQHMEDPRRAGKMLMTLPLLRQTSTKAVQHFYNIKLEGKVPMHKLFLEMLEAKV

Regarding `C=CC(C)(CCC=C(C)C)OC(=O)CC` (stereo not given), the call in [1], in assay [2], in assay [3], in assay [4], in assay [5] and in [6] was inactive. Moreover, the compound was called inactive in [7], in assay [8], in [9] and in assay [11]. In [10], the AC50 is 68.1 µM (active).
Turning to `CC(C)CCOC(=O)CC(C)C`, the call in assay [1], in assay [2], in assay [3], in assay [5], in assay [6] and in [7] was inactive. Also, the call in assay [8], in assay [9], in [12], in assay [13] and in assay [11] was inactive.
As for `CN(C)CCC=C1c2ccccc2CCc2ccccc21`, the outcome in [1], in assay [2], in assay [4], in assay [7], in assay [8] and in assay [9] was inactive. Also, the concentration at half-maximal activity (AC50) in assay [12] was 13.4 µM (active); in assay [10], 33.4 µM (active); in [13], 24.6 µM (active); in assay [11], 23.1 µM (active).
For `C=C(C)C(N)=O`, the call in assay [14], in [15], in assay [6], in assay [7], in [8] and in assay [9] was inactive. In addition, the result in [12], in assay [10], in [13], in assay [11], in [16] and in [17] was inactive. Besides, in assay [18], the result was inactive.
For `CC(C)Cc1ccc(C(C)C(=O)O)cc1` (stereo not given), the call in assay [14], in [19], in assay [4], in assay [5], in assay [6] and in assay [7] was inactive. Further, the compound was classed as inactive in assay [8], in assay [9], in assay [12], in assay [10], in assay [13] and in assay [11]. The result in assay [16], in [17] and in assay [18] was inactive.
